# GLP1R inv ag – GLP-1 receptor (human) inverse agonism. P43220. HEK293 GLP-1R CRE-luciferase, luminescence, 24 h; GLP-1R form is constitutively active. Potency, µM (titrated, usually from 38.3 µM), inactives show at the top dose activity change, negative = inhibition, hits mostly inhibitors. 410,000 compounds, 1.6% hits. AID 624417; further: potency means the concentration at half of the fitted maximal effect; on the % scale 0 is the no-effect control and ±100 the full control effect; nearly all actives have a fitted effect of over 55% in size
#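 Assay principle: reduced luminescence from a cAMP-responsive reporter in HEK293 cells co-expressing a constitutively active GLP-1R. Conditions: 24 hr compound incubation, 37 deg C, 5% CO2.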
# GLP-1R agonist – GLP-1 receptor (human) agonism; P43220; HEK293 GLP-1R CRE-luciferase, luminescence, 4-6 h; cells express a hypersensitive GLP-1R form; Potency, µM (titrated, usually from 45.6 µM), for inactives: at the top dose activation, actives largely listed as activators; 380,000 compounds, 0.007% hits; further: potency means the concentration at half of the fitted maximal effect; % of control where 0% means no effect
# TRHR PAM – TRH receptor (human) allosteric enhancement. enhancement, % at 2 µM. P34981. 360,000 compounds, 0.66% hits. TRHR cells, fluo-8 calcium fluorescence, EC20 TRH enhancement; in the data active means enhancement above about 30%; further: 0% is about no effect
#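 Enhancer read-out: after compound pinning and an initial kinetic agonist-mode read, an EC20 of TRH (10 nM final) was injected and fluo-8 calcium signal (Ex 480/Em 530) followed at 1 s/cycle for 100 cycles in TRHR-expressing cells.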
# PTHR1 agonist – activates the human parathyroid hormone receptor PTHR1; Potency, µM (highest dose often 115 µM), for the others: at the highest dose activation, most hits filed as activators; HEK293 GP2 PTHR1 cells, GloSensor cAMP luminescence, 1 h; Q03431; 410,000 compounds, 0.075% hits; further: potency means the concentration at half of the fitted maximal effect; nearly all actives have a fitted effect of over 55% in size
# Target sequence (Q03431 whole entry, looked up): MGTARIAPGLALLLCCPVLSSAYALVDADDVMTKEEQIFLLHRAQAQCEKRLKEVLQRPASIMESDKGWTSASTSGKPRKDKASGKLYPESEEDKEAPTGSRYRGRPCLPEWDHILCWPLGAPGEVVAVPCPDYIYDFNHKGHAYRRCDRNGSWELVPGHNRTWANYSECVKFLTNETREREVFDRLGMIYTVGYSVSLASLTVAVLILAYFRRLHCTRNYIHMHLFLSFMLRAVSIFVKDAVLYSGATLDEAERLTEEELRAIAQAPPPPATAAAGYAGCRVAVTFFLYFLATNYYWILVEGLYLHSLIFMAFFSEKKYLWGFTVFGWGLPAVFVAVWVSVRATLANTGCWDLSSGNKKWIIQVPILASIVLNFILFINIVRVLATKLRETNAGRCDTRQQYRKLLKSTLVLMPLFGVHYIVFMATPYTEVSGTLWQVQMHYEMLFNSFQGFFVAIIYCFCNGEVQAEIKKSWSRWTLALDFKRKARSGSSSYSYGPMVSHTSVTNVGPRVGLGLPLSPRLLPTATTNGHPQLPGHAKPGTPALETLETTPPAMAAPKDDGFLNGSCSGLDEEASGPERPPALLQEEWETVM
#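 HEK-293-derived GP2 cells expressing PTHR1 and a GloSensor cAMP reporter, 3,000/well, plated overnight, given luciferin plus IBMX (each 0.5 mM as added) for 1 h at 37 °C, then compound for 1 h at 37 °C. Luminescence was read after 15 min at room temperature.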
# TRHR agonist – activates the human TRH receptor; P34981; TRHR cells, calcium flux fluo-8, FDSS agonist mode; activation, % at 2 µM; 360,000 compounds, 0.18% hits; AID 493084; in the data active means activation above about 30%; further: 0% is about no effect
#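 Agonist-mode FDSS calcium read (Ex 480/Em 530, 1 s cycles) in 1536-well TRHR cells with fluo-8 dye, after 10-cycle baseline and 23 nL compound addition; TRH at EC20 (10 nM final) added afterwards for the enhancer phase.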
# GLP1R cytotox – cytotoxicity in counter-screen for GLP-1R inverse agonists | HEK293 cAMP-luciferase reporter cells, luminescence, 24 h | Potency, µM (titrated, usually from 38.3 µM), without a hit: top-dose activity change, negative = inhibition, usual class: inhibitors | 410,000 compounds, 0.13% hits | AID 624418;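 further: loss of luciferase light is scored as toxicity; potency means the concentration at half of the fitted maximal effect; on the % scale 0 is the no-effect control and ±100 the full control effect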
#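 Luminescence readout: signal drop marks cytotoxicity. Plated cells grew 12 h at 37 °C, 5% CO2, received 23 nL compound for 24 h, then got luciferase reagent, read after 12 min at RT.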
# * hit, by the source's call; i = inactive; u = inconclusive; x = not tested or not shown; ! = not active in a repeat; [ ] = another dose, or the depositor's remark. Shown are actives, neighbours in structure and some others; about 2.4% of the full set was active somewhere. Unless noted, the call rests on the fitted dose curve; in most records, active means well fitted curve in the direction sought with a large enough effect; inconclusive means small, poorly fitted or top-dose-only effect, or another doubt; inactive means no such curve, though single readings can be large; an effect the other way counts as inactive or inconclusive.
SMILES,GLP1R inv ag,GLP-1R agonist,TRHR PAM,PTHR1 agonist,TRHR agonist,GLP1R cytotox
Cc1ccc(NC(=O)c2ccc(CN3CC(=O)N4CCCCC4C3=O)cc2)c(C)c1 (stereo not given),7%,-5%,5,-12%,1,4%
CCOC(=O)C1=C(C)NC(=O)NC1c1ccc(-c2ccc(F)cc2)o1 (stereo not given),-5%,8%,-4,-14%,0,0%
CCc1cc(=O)oc2c(C)c(O[C@@H]3O[C@H](CO)[C@@H](O)[C@H](O)[C@H]3O)ccc12,9%,0%,0,i,0,5%
O=C1NC(=S)S/C1=C\c1cc(Cl)cc(Cl)c1O,u,-3%,x,-44%,x,u
Cc1cc(NC(=O)CSc2nnc(-c3ccccc3Cl)o2)no1,34%,16%,34*,-1%,0,u
CCCN(CC(=O)Nc1ccccc1OC)C(=O)CSc1ccc(Br)cc1C,u,-2%,-5,-34%,1,-22%
COc1ccc(C2/C=C\CN(CC(C)(C)C)CC(=O)N2Cc2ccc(F)cc2)cc1 (stereo not given),u,-5%,-2,16%,0,0%
COc1ccc(CCNc2oc(-c3ccccc3OC)nc2C#N)cc1,-33%,-3%,-4,-18%[57.5 µM],-1,-11%
O=C1c2ccccc2C(=O)N1CC(O)CN1CCOCC1 (stereo not given),2%,-8%,14,-15%[57.5 µM],0,-4%
COc1cc(/C=C2/C(=O)NN(c3ccc(Cl)cc3)C2=O)cc(OC)c1O,4µM*,-6%,5,i,16,u
CCOC(=O)CCc1ccc(NC(=O)/C=C/c2ccc([N+](=O)[O-])o2)cc1,u,5%,x,-39%,x,11µM*
COc1ccc(NC(=O)CN(C)C(=O)c2cccc(S(=O)(=O)N3CC4(C)CC3CC(C)(C)C4)c2)cc1 (stereo not given),11µM*,21%,0,-25%,0,-22%
CCOc1ccc(NC(=O)CSc2nc3ccccc3nc2N2CCOCC2)cc1,-9%,15%,34*!,-3%,0,8%
[O-]/C(=C(\C(=S)Nc1ccc(SC(F)F)cc1)[n+]1cccc(CO)c1)c1ccc(Cl)s1,5µM*,10%,11,-10%,0,u
O=C(NC(=S)Nc1ccc2[nH]c(=O)[nH]c2c1)c1cncc(Br)c1,38%,6%,-5,-17%,1,9%
O=C(Nc1ccc(Nc2ccncc2)cc1)c1ccc([N+](=O)[O-])cc1,10µM*,-1%,-17,-38%,1,u
COc1ccc(CNc2oc(COc3ccccc3)nc2C#N)cc1,10µM*,1%,-4,-94%,0,9%
CCOc1ccc(CCNC(=O)c2nn(C)c3c2CSc2ccc(C)cc2-3)cc1OCC,10µM*,x,1,-36%,1,19%
Cc1cnc(NC(=O)C2CC(=O)N(c3ccc4c(c3)OCCO4)C2)s1 (stereo not given),-15%,1%,x,-20%,x,1%
O=C(NCCC1=CCCCC1)NC12CC3CC(CC(C3)C1)C2,5.6µM*,-5%,-2,-16%[57.5 µM],0,16%
O=C(CN1c2cccc3cccc(c23)S1(=O)=O)N1CCN(c2ccc(F)cc2)CC1,u,-8%,3,-25%,1,-3%
CS(=O)(=O)N(CC(=O)N1CCc2ccccc2C1)c1cccc([N+](=O)[O-])c1,0%,7%,32*,i,0,-10%
CN(C)CCCN(C(=O)C1=COCCO1)c1nc2ccc(Br)cc2s1,2µM*,0%,4,-4%,1,u
CC(=O)O[C@@H]1[C@@H](O)[C@@H](O)[C@H](Oc2c(-c3ccc(O)cc3)oc3c(CC=C(C)C)c(O)cc(O)c3c2=O)O[C@H]1C,-23%,-4%,x,-21%,x,-10%
CCC(C)(C)n1nnnc1CN1CCN(C(c2ccccc2)c2ccccc2)CC1,10µM*,-5%,-1,-9%,0,-12%
Cc1nn2c(N3CCOCC3)cc(C(C)C)nc2c1-c1ccccc1,11%,-3%,6,-15%,0,4%
COc1ccc(Cl)cc1NC(=O)CCC(=O)N1CCOc2ccccc21,u,x,9,-40%,-1,3%
